This is a sample that favours compounds with a hit; in the whole collection about 2.5% have one here.
MEKK2 WT-MEK5 = raises or lowers MEK5 binding to wildtype human MEKK2 PB1 domain; binding response (% of control), % at 10 µM; 290,000 tested, 1.1% active; AID 1531; bead flow cytometry, Alexa488-MEK5 binding to MEKK2 WT; actives lie on both sides; in the data active means binding response below about 67% or above about 130%
MEKK3 PB1 HTS = MEKK3-MEK5 PB1 interaction, increase or decrease; bead-based flow cytometry, Alexa488-MEK5 binding to MEKK3; actives lie on both sides; 0 = blocked by unlabeled MEK5, 100 = vehicle; binding response (% of control), % at 10 µM; 290,000 tested, 1.4% active;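 active means binding response more than 3 SD above or below the average of its plate-row segment, actives on both sides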;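 further: Alexa488 bead fluorescence after subtracting the streptavidin-only scavenger bead signal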
UBC13 polyUb = human UBC13 polyubiquitination inhibition; UBC13 polyubiquitin chain formation, TR-FRET; inhibition, % at 20 µM; 330,000 tested, 0.47% active; AID 485273; in the data active means inhibition above about 45%, passing the limit was not always enough
Target sequence (P61088 whole entry, looked up): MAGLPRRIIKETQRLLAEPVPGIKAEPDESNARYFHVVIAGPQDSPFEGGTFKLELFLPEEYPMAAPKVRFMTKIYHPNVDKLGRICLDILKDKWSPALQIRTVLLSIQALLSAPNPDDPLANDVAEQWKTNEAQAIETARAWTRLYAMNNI
Rce1 inh = blocks yeast Ras-converting enzyme; Q03530; yeast membranes, quenched prenylated peptide cleavage fluorescence; calls only; 290,000 tested, 0.27% active; AID 2563;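 active means fall in fluorescence gain of 50% or more versus controls, with final raw signal at or below 3038400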
Target sequence (Q03530 whole entry, looked up): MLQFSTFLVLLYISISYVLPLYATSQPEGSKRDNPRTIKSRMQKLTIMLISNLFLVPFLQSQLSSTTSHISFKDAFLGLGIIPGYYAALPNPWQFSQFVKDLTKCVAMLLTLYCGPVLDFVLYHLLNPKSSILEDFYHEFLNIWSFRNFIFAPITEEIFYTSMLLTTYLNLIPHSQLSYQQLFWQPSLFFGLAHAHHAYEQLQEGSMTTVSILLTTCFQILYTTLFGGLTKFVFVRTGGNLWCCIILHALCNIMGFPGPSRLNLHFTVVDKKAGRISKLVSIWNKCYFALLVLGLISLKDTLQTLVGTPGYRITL
MEKK2 mut-MEK5 = signal of MEK5 binding to mutant human MEKK2 PB1 domain. bead flow cytometry, Alexa488-MEK5 binding to MEKK2 mutant. AID 1530. percent response, % at 10 µM. 290,000 tested, 0.35% active; in the data active means percent response above about 24%, passing the limit was not always enough
MEKK2wt confirm = raises or lowers MEK5 binding to wildtype human MEKK2, retest. shares compounds with MEKK3 PB1 HTS. bead flow cytometry, Alexa488-MEK5 binding to MEKK2 WT; actives lie on both sides. binding response (% of control), % at 10 µM. 5,900 tested, 2.4% active. AID 1892; in the data active means binding response below about 16% or above about 210%; inactive means in between
MEKK2mut-MEK5 = signal of MEK5 binding to mutant human MEKK2, retest | shares compounds with MEKK3 PB1 HTS | bead flow cytometry, Alexa488-MEK5 binding to MEKK2 mutant | percent response, % at 10 µM | 5,900 tested, 2% active | AID 1893; in the data active means percent response mostly above about 71%, no sharp cut-off; inactive means mostly below about 38%;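 further: higher means compound restores mutant binding toward wildtype level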
MEKK3 confirm = confirmation of inhibitors of MEK5 binding to human MEKK3; shares compounds with MEKK3 PB1 HTS; bead flow cytometry, Alexa488-MEK5 binding to MEKK3; hits give low values; binding response (% of control), % at 10 µM; 5,900 tested, 1.8% active;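 active means binding response below 72% of control, or above a set upper limit, though filed actives all read lower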
Hits are given with their value; . = inactive; / = no result shown; ! = a repeat was not active; [ ] = another dose, or the depositor's remark.

SMILES	MEKK2 WT-MEK5	MEKK3 PB1 HTS	UBC13 polyUb	Rce1 inh	MEKK2 mut-MEK5	MEKK2wt confirm	MEKK2mut-MEK5	MEKK3 confirm
COc1ccc(SC[C@H](CC(C)C)N2CCN(C)CCC2=O)cc1	146.0	128.0	.	.	.	.	.	.
COc1ccc(CN2CCC(N(CCc3ccccc3)Cc3ccccc3)CC2)c(OC)c1	161	.	.	.	52	.	.	.
CCN1CCN(c2cc(C)c3cc(NC(=O)CCC(=O)Nc4ccc(OC)c(OC)c4)ccc3n2)CC1	.	.	.	.	.	/	/	/
COc1ccccc1NC(=O)N1C2CCCC1CC(NC(=O)c1ccccc1)C2 (stereo unspecified)	.	.	.	.	.	/	/	/
Nc1nncn1C(=O)CCCN1C(=O)c2ccccc2C1=O	.	122	.	.	.	.	.	.
Cn1c(SCc2ccccc2Cl)nc2c1c(=O)[nH]c(=O)n2C	.	.	.	.	.	/	/	/
CCc1ccccc1NC(=O)NNC(=O)CCc1ccc(OC)cc1	.	.	.	.	.	/	/	/
Cc1cc(C)c(/C([O-])=C(/C(=S)Nc2ccc(SC(F)F)cc2)[n+]2ccccc2)cc1C	.	.	.	.	.	/	/	/
O=C(N/N=C/c1ccc(Cl)cc1)C1CC12CCC2 (stereo unspecified)	.	.	.	.	.	/	/	/
CCN(CC)CCCNC(=O)c1sc2nc(-c3ccc(F)cc3)cn2c1C	138	.	.	.	.	.	.	.
COC(=O)N1C(=O)[C@](c2ccccc2)(C2CCCC2)N1C(=O)OC	.	.	.	.	30	.	.	.
CCCOc1ccc(C(=O)CCC(=O)OCC(=O)Nc2ccc(Oc3ccccc3)cc2)cc1	147.0	.	.	.	71.0	.	.	.
COc1cc2c(cc1Cl)/C(=C\CCN(C)C)c1ccccc1S2	.	.	.	.	.	/	/	/
Cc1ccc(-n2nc(C)c(C(=O)N3CCN(C(=O)c4ccco4)CC3)c2-n2cccc2)cc1	.	.	.	.	.	/	/	/
Cc1cc2cc(CNC(=O)Nc3ccccc3)ccc2n1C	-4.0[inhibitor]	.	.	.	.	.	.	.
CCOc1ccccc1CN1CCC(n2nccc2NC(=O)CCc2ccccc2)CC1	.	.	.	.	.	/	/	/
FC(F)(F)c1cc(-c2ccccc2)nc(NCc2cccnc2)n1	-1.0[inhibitor]	1.0[inhibitor]	.	.	.	.	.	.
O=C(Nc1ccc(S(=O)(=O)Nc2ncccn2)cc1)c1cccc(S(=O)(=O)N2CCCC2)c1	.	.	.	.	.	/	/	/
Cc1occc1-c1nnc(SCC(=O)Nc2ccccc2)n1CCc1ccccc1	.	.	.	.	.	/	/	/
CCCCCCn1c(N2CCC(C(N)=O)CC2)nc2c1c(=O)[nH]c(=O)n2C	.	.	.	.	.	/	/	/
CC(C)C[C@H](NC(=O)N1CCn2c1nc1ccccc12)C(=O)N[C@@H](C(=O)O)c1ccccc1	.	.	.	.	.	/	/	/
COc1cc2c(cc1O)C(Cc1ccc(O)cc1)[N+](C)([O-])CC2 (stereo unspecified)	.	.	.	.	.	/	/	/
COc1cc(O)c(C(CCN2CCCC2)c2cc(OC)c(OC)c(OC)c2)c(OC)c1 (stereo unspecified)	145.0	.	.	.	.	.	.	.
COC(=O)CN1C(=O)C2(OCCCO2)c2ccccc21	.	.	.	.	.	/	/	/
Cc1cccc(N(Cc2cc3ccc(C)cc3[nH]c2=O)C(=O)c2ccco2)c1	.	133.0	.	.	.	.	.	.
SMILES	MEKK2 WT-MEK5	MEKK3 PB1 HTS	UBC13 polyUb	Rce1 inh	MEKK2 mut-MEK5	MEKK2wt confirm	MEKK2mut-MEK5	MEKK3 confirm
COCCC(=O)N1CCC(Oc2ccc(C(=O)NCc3cccc(C)n3)cc2)CC1	.	.	.	.	.	/	/	/
CC(NC(=O)C1(c2cccs2)CCOCC1)c1ccccc1 (stereo unspecified)	.	.	.	.	.	/	/	/
O=C(O)C1CC=CCC1C(=O)Nc1ccc(Oc2ccc(Cl)cc2)cc1 (stereo unspecified)	.	.	.	.	.	/	/	/
CCC(CC)C(=O)c1c[nH]c(C(=O)N2CCN(c3ccc(OC)cc3)CC2)c1	.	.	.	.	.	/	/	/
O=[N+]([O-])c1cc(C(F)(F)F)ccc1NCCNC(=S)Nc1ccc(Cl)cc1	139	.	.	.	.	.	.	.
O=C(/C=C/c1ccccc1)N1CCN(C(=O)c2ccco2)CC1	.	69[inhibitor]	.	.	.	.	.	.
OC(CNCCC(c1ccccc1)c1ccccc1)COc1ccccc1 (stereo unspecified)	313	.	.	.	142	.	.	.
Cc1ccc(S(=O)(=O)N(CC(=O)N/N=C/c2ccco2)c2cc(Cl)cc(Cl)c2)cc1	.	128.0	.	.	.	.	.	.
O=C(CCCc1ccccc1)NC12CC3CC(CC(C3)C1)C2	.	.	.	.	.	/	/	/
O=C(O)CSCC(=O)N1N=C2/C(=C/c3ccccc3)CCCC2C1c1ccccc1 (stereo unspecified)	.	.	.	/	.	/	/	/
CCCCNC(=O)CSc1nc2ccccc2c(=O)n1CCNC(C)=O	.	.	.	.	.	/	/	/
Cc1cc(Cl)ccc1NC(=S)NCc1ccccc1Cl	.	128	.	.	.	.	.	.
O=C(CNC(=S)NC(=O)c1ccc(F)cc1)c1ccccc1	.	136.0	.	.	.	.	.	.
CC(=O)Nc1ccc(Sc2ncnc3scc(-c4ccccc4)c23)cc1	.	128	.	.	.	.	.	.
Clc1ccc2c(c1)CCc1cccnc1C2=C1CCNCC1	144.0!	.	.	.	.	.	.	.
COc1ccc([N+](=O)[O-])cc1NC(=O)C(C)Sc1nc(C)c(C)c(C)n1 (stereo unspecified)	.	.	.	.	.	/	/	/
COc1ccc(NC(=O)CC2C(=O)N(c3ccc(Cl)cc3)C(=S)N2CCc2ccccn2)cc1 (stereo unspecified)	.	130	.	.	.	.	.	.
COc1ccc(N2CCN(C(CNC(=O)C(=O)NCC3CCCO3)c3ccco3)CC2)cc1 (stereo unspecified)	.	132	.	.	.	.	.	.
CC12CC(NC(=O)N1c1cccc(C(=O)Nc3ncn[nH]3)c1)c1ccccc1O2 (stereo unspecified)	.	.	.	.	.	/	/	/
N#CC1=C(N)C(C#N)(C#N)[C@H](c2c(F)cccc2F)[C@H]2CC3(CC=C12)OCCO3	.	.	.	.	.	/	/	/
Cc1nc(C(=O)N2CCCC(N3CCN(c4ccccc4C)CC3)C2)cs1 (stereo unspecified)	.	.	.	.	.	/	/	/
Cc1cccc(N(C(=O)c2snc(C(N)=O)c2N)C(C(=O)NCC2CCCO2)c2ccc(N(C)C)cc2)c1C (stereo unspecified)	.	.	.	.	.	/	/	/
COc1ccc(-n2ccc(=O)c(C(=O)O)n2)c(OC)c1	.	.	.	.	.	/	/	/
Cc1ccc(OCCNCc2ccccc2)c(C)c1	.	.	.	/	.	/	/	/

Bioassay records deposited in PubChem by several laboratories.
